We go through eight compounds from PubChem BioAssay (NCI).

Test systems include SK-MEL-2 melanoma; EKVX NSCLC; SN12C renal; UO-31 renal; TK-10 renal; ACHN renal; CAKI-1 renal; A498 renal; CCRF-CEM leukemia; MOLT-4 leukemia; SR leukemia; RPMI-8226 leukemia; OVCAR-8 ovarian; OVCAR-5 ovarian; OVCAR-4 ovarian; SK-OV-3 ovarian; IGROV1 ovarian; OVCAR-3 ovarian; HS 578T breast; NCI/ADR-RES ovarian.
Assay in all cases: NCI-60 one-dose screen, 48 h (100 = growth as untreated, 0 = no growth, -100 = all killed)
Holding throughout (details): 10 µM unless noted

The panel holds about 83,000 compounds, 20% with a hit somewhere; the sample as a whole holds those more often.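 Single-concentration screen, 48 h exposure, 96-well plates. Endpoint: percent growth. Below 10 = active.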 Unmarked numbers belong to inactive results. The source made the active and inactive calls.

For `COc1ccc([C@H]2c3[nH]c4ccccc4c3C[C@H]3C(=O)N(CCCCCCC(=O)NO)CC(=O)N23)cc1`, the growth was 31.4% in the assay on SK-MEL-2 melanoma; 66.8% in the assay with EKVX NSCLC; 46.5% with SN12C renal; 43.8% in the assay on UO-31 renal; 43.5% in the assay with TK-10 renal; 22.1% in the assay with ACHN renal. For the same compound, the growth was 43.9% in the assay with CAKI-1 renal; -4.1% (active) with A498 renal; 13.3% in the assay on CCRF-CEM leukemia; 12.1% in the assay on MOLT-4 leukemia; 16.5% in the assay on SR leukemia; -9.73% (active) in the assay on RPMI-8226 leukemia. Besides, the growth in the assay on OVCAR-8 ovarian is 30.3%; in the assay on OVCAR-5 ovarian, 23.3%; with OVCAR-4 ovarian, 54.3%; in the assay on SK-OV-3 ovarian, 55.3%; in the assay with IGROV1 ovarian, 34.3%; in the assay on OVCAR-3 ovarian it was 33.9%. The values for the growth with HS 578T breast and in the assay on NCI/ADR-RES ovarian were 47.7% and 58.4%, respectively.
With `C=C1C(=O)O[C@H]2[C@H]1CC/C(COC(=O)NCc1c[nH]c3ccc(OC)cc13)=C\CC[C@@]1(C)O[C@@H]21`, the growth is 35.9% in the assay on SK-MEL-2 melanoma; 33.9% in the assay on EKVX NSCLC; 10.9% in the assay on SN12C renal; -85% (active) in the assay on UO-31 renal; -40.3% (active) in the assay with TK-10 renal; -10.7% (active) in the assay on ACHN renal. The growth in the assay with CAKI-1 renal was -2.21% (active); in the assay with A498 renal, 94.1%; in the assay with CCRF-CEM leukemia, -7.78% (active); with MOLT-4 leukemia it was 2.7% (active); in the assay with SR leukemia, 8.82% (active); in the assay with RPMI-8226 leukemia, -25.8% (active). Moreover, the growth in the assay on OVCAR-8 ovarian was 21.3%; with OVCAR-5 ovarian it was 45.2%; in the assay on OVCAR-4 ovarian, 19.9%; in the assay with SK-OV-3 ovarian, 68.3%; in the assay with IGROV1 ovarian, -21.7% (active); in the assay with OVCAR-3 ovarian, -84.2% (active). Moreover, the growth in the assay with HS 578T breast is 61.8%; in the assay on NCI/ADR-RES ovarian, 73.1%.
For the compound `CCn1c(Cc2ccccc2Nc2c(Cl)cccc2Cl)nnc1SCC(=O)Nc1ccccc1C(F)(F)F`, the growth with SK-MEL-2 melanoma is 79.9%; in the assay on EKVX NSCLC, 82.8%; in the assay on SN12C renal it was 77.1%; with UO-31 renal, 74.8%; in the assay with TK-10 renal it was 88%; in the assay on ACHN renal it was 106%. The growth with CAKI-1 renal is 87.1%; with A498 renal, 64.5%; in the assay with CCRF-CEM leukemia, 108%; in the assay with MOLT-4 leukemia it was 70.2%; with SR leukemia, 79.8%; with RPMI-8226 leukemia, 76.4%. Also, the growth in the assay with OVCAR-8 ovarian was 92.8%; in the assay with OVCAR-5 ovarian, 110%; in the assay with OVCAR-4 ovarian it was 79%; in the assay with SK-OV-3 ovarian it was 96.1%; in the assay on IGROV1 ovarian, 79.4%; with OVCAR-3 ovarian, 99.9%. The results for the growth in the assay with HS 578T breast and in the assay on NCI/ADR-RES ovarian were 94.9% and 87.4%, respectively.
For the compound `CC(=O)O[C@@H]1CC2C(C)(C)CCCC2(C)C2=C1C(=O)C(C(C)C)=CC2=O` (stereo not given in full), the growth is -47.9% (active) in the assay on SK-MEL-2 melanoma; 10.8% in the assay with EKVX NSCLC; 7.47% (active) in the assay with SN12C renal; -94.1% (active) in the assay with UO-31 renal; 18.6% with TK-10 renal; -70.2% (active) with ACHN renal. The growth in the assay on CAKI-1 renal was -3.95% (active); in the assay with A498 renal, -63.3% (active); with CCRF-CEM leukemia, 14%; in the assay on MOLT-4 leukemia it was 9.69% (active); with SR leukemia, -0.431% (active); in the assay with RPMI-8226 leukemia, 2.06% (active). Further, the growth was -2.03% (active) in the assay with OVCAR-8 ovarian; -45.4% (active) in the assay with OVCAR-5 ovarian; 13.4% in the assay on OVCAR-4 ovarian; 17.2% in the assay with SK-OV-3 ovarian; 7.5% (active) in the assay on IGROV1 ovarian; 0.0354% (active) in the assay on OVCAR-3 ovarian. Moreover, the growth is 9.38% (active) in the assay on HS 578T breast and 15.9% in the assay with NCI/ADR-RES ovarian.
In the case of `C=C1C[C@@]2(C)C(CC[C@]3(C)C2CC=C2C4CC(C)(C)C[C@@H](OC(=O)/C(C)=C\C)[C@]4(C(=O)O)CC[C@]23C)C(C)(C)C1=O` (stereo not given in full), the growth was 18.8% in the assay with SK-MEL-2 melanoma; 31.7% in the assay on EKVX NSCLC; 6.55% (active) with SN12C renal; -74.6% (active) in the assay with UO-31 renal; 17.2% in the assay on TK-10 renal; -83.8% (active) with ACHN renal. Further, the growth is -7.09% (active) in the assay on CAKI-1 renal; -17.4% (active) with A498 renal; 2.34% (active) with CCRF-CEM leukemia; 7.64% (active) in the assay with MOLT-4 leukemia; -0.663% (active) with SR leukemia; -15.6% (active) with RPMI-8226 leukemia. Besides, the growth was 15% in the assay on OVCAR-8 ovarian; 7.88% (active) with OVCAR-5 ovarian; 39.4% in the assay on OVCAR-4 ovarian; 86.2% in the assay on SK-OV-3 ovarian; 1.07% (active) in the assay on IGROV1 ovarian; -16.8% (active) with OVCAR-3 ovarian. Besides, the growth was 51.3% in the assay on HS 578T breast and 9.03% (active) in the assay on NCI/ADR-RES ovarian.
For `CS(=O)(=O)c1ccc(C(=O)N2N=C(c3ccccc3)CC2c2ccc3c(c2)OCO3)cc1` (stereo not given), the growth in the assay with SK-MEL-2 melanoma was 89.8%; with EKVX NSCLC, 93.4%; with SN12C renal it was 94.4%; in the assay with UO-31 renal, 66.5%; in the assay on TK-10 renal, 107%; in the assay on ACHN renal it was 107%. Besides, the growth in the assay with CAKI-1 renal was 92.5%; in the assay on A498 renal it was 86.2%; in the assay with CCRF-CEM leukemia, 105%; in the assay on MOLT-4 leukemia, 52.4%; in the assay on SR leukemia, 90.9%; with RPMI-8226 leukemia, 95.7%. The growth with OVCAR-8 ovarian is 100%; with OVCAR-5 ovarian, 100%; in the assay on OVCAR-4 ovarian it was 99.3%; with SK-OV-3 ovarian it was 83.7%; in the assay with IGROV1 ovarian it was 96.2%; in the assay with OVCAR-3 ovarian it was 106%. The growth in the assay on HS 578T breast is 95.7%; in the assay with NCI/ADR-RES ovarian, 103%.
On to `C#CCO[C@H]1CC[C@H](OCC#C)[C@@H]2[C@H]1[C@H]1C[C@@H]3[C@@]4(C)CCC[C@@](C)(C(=O)OC)[C@@H]4CC[C@@]23C=C1C(C)C`, for which the growth is 85% with SK-MEL-2 melanoma; 74.4% in the assay with EKVX NSCLC; 86.3% with SN12C renal; 50.5% with UO-31 renal; 93.7% with TK-10 renal; 92.6% with ACHN renal. Besides, the growth in the assay with CAKI-1 renal is 59.3%; with A498 renal, 108%; in the assay with CCRF-CEM leukemia, -52.9% (active); with MOLT-4 leukemia it was 56.2%; in the assay with SR leukemia it was 20.5%; in the assay with RPMI-8226 leukemia, 11.7%. Besides, the growth with OVCAR-8 ovarian is 82%; in the assay on OVCAR-5 ovarian, 92.1%; in the assay with OVCAR-4 ovarian, 99.3%; in the assay with SK-OV-3 ovarian, 88.6%; with IGROV1 ovarian, 0.137% (active); in the assay with OVCAR-3 ovarian, 75.4%. For the same compound, the growth in the assay on HS 578T breast is 114%; in the assay with NCI/ADR-RES ovarian, 71.4%.
Take `C#CCNc1nc(NCCNC(=O)CCl)nc(N(C)CCCCc2ccccc2)n1`: the growth in the assay on SK-MEL-2 melanoma was 98.9%; in the assay with EKVX NSCLC, 102%; in the assay with SN12C renal, 77.1%; in the assay with UO-31 renal it was 82.4%; in the assay on TK-10 renal, 97.7%; in the assay on ACHN renal it was 100%. The growth with CAKI-1 renal was 95.2%; with A498 renal, 99.2%; in the assay with CCRF-CEM leukemia it was 23.8%; in the assay on MOLT-4 leukemia, 43.3%; in the assay on SR leukemia, 62.1%; in the assay with RPMI-8226 leukemia, 89.2%. For the same compound, the growth with OVCAR-8 ovarian was 101%; with OVCAR-5 ovarian, 109%; in the assay with OVCAR-4 ovarian, 96.6%; in the assay with SK-OV-3 ovarian, 101%; with IGROV1 ovarian it was 78.9%; in the assay with OVCAR-3 ovarian it was 94.3%. For the same compound, the figures for the growth in the assay with HS 578T breast and in the assay with NCI/ADR-RES ovarian were 94.2% and 102%, respectively.
